Rows were chosen to be rich in hits. Some 3.1% of all compounds tested hit in one or more screens of this group.
Peg3 prom inh: reduces Peg3 promoter-driven luciferase expression in HeLa | inhibition, % at 20 µM | AID 588405 | 360,000 tested, 1.7% active | HeLa PEG-Prom luciferase reporter, luminescence, overnight;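 active means inhibition of at least 50% at 20 µM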
CF NFkB inh: inhibitors of cystic fibrosis induced NF-kB; AID 588850; inhibition, % at 5 µM; 360,000 tested, 0.86% active; KKLEB NF-kB-GFP reporter, PAF-induced, GFP fluorescence overnight;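 active means at least 50% inhibition at 5 µM, scaled per plate between neutral and stimulator controls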;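 further: PAF is a Pseudomonas aeruginosa culture filtrate used as stimulus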
MITF TRPM1 inh: MITF TRPM1 promoter inhibition in SK-MEL-5 cells. SK-MEL-5 TRPM1 promoter luciferase, 24 h. inhibition, % at 12.5 µM. 330,000 tested, 0.83% active;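 active means mean inhibition across replicates of 60% or more, whatever share of single replicates reaches that level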
HIF-2a block: blocks HIF-2a reporter activity. 786-0 RCC cells HIF-2a reporter, luciferase luminescence, overnight. inhibition, % at 18.8 µM. 360,000 tested, 0.72% active;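 active means inhibition of the luminescence signal of 40% or more relative to plate controls, in a single-dose primary screen at 18.75 µM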
ABHD5-PLIN5 inh: inhibitors of human ABHD5-perilipin-5 interaction; Q00G26+Q8WTS1; Split G. princeps luciferase complementation, luminescence, 4 h; inhibition, % at 4 µM; 360,000 tested, 0.78% active; AID 602281;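 active means inhibition above the mean inhibition across every tested compound plus 3 SD, cut at about 22% in these data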
Target sequence (Q00G26 whole entry, looked up): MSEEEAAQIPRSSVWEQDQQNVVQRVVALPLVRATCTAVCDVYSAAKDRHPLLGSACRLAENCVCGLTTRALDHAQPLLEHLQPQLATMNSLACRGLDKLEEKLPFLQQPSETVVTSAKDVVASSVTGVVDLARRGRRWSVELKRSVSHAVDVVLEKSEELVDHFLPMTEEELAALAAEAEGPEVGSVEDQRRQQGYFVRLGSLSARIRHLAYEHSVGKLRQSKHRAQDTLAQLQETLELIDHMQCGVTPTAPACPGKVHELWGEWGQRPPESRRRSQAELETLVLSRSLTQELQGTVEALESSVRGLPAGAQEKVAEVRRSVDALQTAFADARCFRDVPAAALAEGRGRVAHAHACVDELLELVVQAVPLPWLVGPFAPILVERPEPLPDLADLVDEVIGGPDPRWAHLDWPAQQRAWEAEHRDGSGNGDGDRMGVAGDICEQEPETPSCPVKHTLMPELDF
Target sequence (Q8WTS1 whole entry, looked up): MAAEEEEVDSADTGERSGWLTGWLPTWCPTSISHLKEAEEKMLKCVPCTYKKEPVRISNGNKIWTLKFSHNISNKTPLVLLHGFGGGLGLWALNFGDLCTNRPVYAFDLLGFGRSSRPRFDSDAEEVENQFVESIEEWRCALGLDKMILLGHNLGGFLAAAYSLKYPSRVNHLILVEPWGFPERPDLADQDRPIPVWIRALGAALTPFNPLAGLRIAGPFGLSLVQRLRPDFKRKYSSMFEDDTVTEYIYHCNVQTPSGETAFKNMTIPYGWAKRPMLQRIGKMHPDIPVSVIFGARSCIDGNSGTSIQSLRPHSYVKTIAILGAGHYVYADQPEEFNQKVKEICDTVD
KKLEB cytotox: reduces viability of KKLEB cystic fibrosis airway cells; KKLEB CF airway cells viability, ATPlite luminescence, overnight; active compounds read low; cells stimulated with P. aeruginosa culture filtrate; AID 602141; 360,000 tested, 0.36% active; activity change (cytotoxicity), % at 5 µM;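 active means corrected activity change at or below -50% at 5 µM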
ABHD5 PLIN5 conf: confirmation of human ABHD5-PLIN5 interaction inhibitors. inhibition, % at 4 µM. biochemical ABHD5-PLIN5 interaction, luminescence. shares compounds with ABHD5-PLIN5 inh. 2,200 tested, 67% active; in the data active means inhibition above about 23%
HNF4 counter: active in HNF4 split-luciferase counter-screen for ABHD5-PLIN5 inhibitors; AID 651674; shares compounds with ABHD5-PLIN5 inh; HNF4 dimerization, luminescence, biochemical; 2,200 tested, 77% active; inhibition, % at 4 µM;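 active means mean inhibition across replicate wells exceeding the computed hit threshold, cut at about 13% in these data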;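 further: light from luciferase halves that rejoin when HNF4 fusion proteins dimerize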
Numbers stand for hits; n = inactive; x = no result given.

SMILES	Peg3 prom inh	CF NFkB inh	MITF TRPM1 inh	HIF-2a block	ABHD5-PLIN5 inh	KKLEB cytotox	ABHD5 PLIN5 conf	HNF4 counter
Nc1ccc(C(=O)N2CCCC2)cc1	n	n	n	n	n	n	x	x
C#CCOCCOCCOCCNc1nc(N2CCN(C(=O)CCCCCCCCCCNC(=O)[C@@H](CCSC)n3cc(CCO)nn3)CC2)nc(N2CCN(C(=O)CCCCCCCCCCNC(=O)[C@H](CCSC)n3cc(CCO)nn3)CC2)n1	n	n	n	n	44	n	n	n
Nc1nc(-c2ccccc2)c(N=Nc2ccccc2Cl)s1	n	n	n	n	24	n	26	17
CCOc1ccc(OCC)c(NC(=O)C2CCCN(C(=O)c3ccc(Cl)cc3)C2)c1 (stereo not given)	n	n	n	n	n	n	x	x
CCc1nnc(NC(=O)c2nc(S(=O)(=O)Cc3ccccc3)ncc2Cl)s1	104	90	80	54	34	-94	69	48
COc1ccc(C(=O)O/N=C(\N)c2ccccc2)cc1	n	n	n	n	n	n	x	x
COc1ccc(NC2=Nc3ccccc3N3C2=Nc2c(c(C)nn2-c2ccc(C)cc2)C3c2cccnc2)cc1 (stereo not given)	n	n	n	n	n	n	x	x
COc1ccccc1OCc1nnc(SCC(=O)NCc2ccco2)n1Cc1ccco1	n	n	n	n	31.4	n	48.0	34.2
CC(C)C[C@H]1CNC(=S)N1C[C@H]1CCCN1C[C@H](CC(C)C)N1C[C@H](Cc2ccc(O)cc2)N(CCc2ccccc2)C1=S	69	n	x	n	26	n	n	n
CCCCc1cc(=O)oc2cc(C)cc(OCC(=O)Nc3ccccn3)c12	n	n	n	n	n	n	x	x
Cc1ccccc1NC(=O)Cc1nc(COC(=O)c2ccc(NC(N)=O)cc2)cs1	n	n	n	n	n	n	x	x
COc1ccc(S(=O)(=O)N(C(C)=O)c2ccc3oc(=O)sc3c2)cc1	n	n	n	n	29	n	n	16
O=C(NCc1ccco1)C(=O)NCC1OCCN1S(=O)(=O)c1cc(F)ccc1F (stereo not given)	n	n	n	n	n	n	x	x
CCOC(=O)c1c(CSC(=N)N)n(-c2ccccc2)c2cc(Br)c(OC(C)=O)cc12	n	n	x	n	32	n	29	30
O=C(O)c1cccc(-c2ccc3c(c2)OCO3)c1	n	n	n	n	88	n	n	n
O=C(Nc1ccc(Br)cc1)C1CC(O)CN1C(=O)Oc1ccccc1 (stereo not given)	n	n	n	n	n	n	x	x
OC(CNCC1CCCO1)Cn1c2ccccc2c2ccccc21 (stereo not given)	n	n	n	n	n	n	x	x
CCCCC(=O)NC(c1cccc([N+](=O)[O-])c1)c1ccc2cccnc2c1O (stereo not given)	58	n	n	n	33	n	29	n
Cc1ccc(NC(=O)CN(C)C(=O)Cn2ccsc2=N)cc1	n	n	n	n	n	n	x	x
O=C(N/N=C/c1ccc(C(F)(F)F)cc1)c1ccc(O)cc1	n	n	n	n	n	n	x	x
Cn1cccc1/C=C1\CCC/C(=C\c2cccn2C)C1=O	n	n	n	n	48	n	n	40
O=c1oc2ccccc2cc1-c1nc2ccccc2o1	n	n	n	n	n	n	x	x
NC(=S)NN=C1c2ccccc2-c2cc(Br)ccc21	n	n	n	n	n	n	x	x
Cc1nnnn1/C(=C\c1ccccc1)C(=O)OCC(=O)NC1CCCCC1	76	n	n	n	25	n	55	62
Cc1cc(-c2nn(-c3ccccc3F)cc2CN2CCN(c3ccncc3)CC2)c(C)s1	n	n	n	n	28.2	n	n	n
CCOC(=O)COc1ccc(Br)cc1/C=C/c1[nH]c(=O)[nH]c(=O)c1[N+](=O)[O-]	n	n	n	n	65.1	n	75.7	85.3
CCOC(=O)c1cc2c(=O)n3ccccc3nc2n(Cc2ccco2)c1=NC(=O)c1ccccc1OC	n	n	n	n	44	n	n	73
CN(C)c1ccc(C=c2c3ccccc3n3c2c2c([n+]3C)CCCC2)cc1	102	n	98	93	29	n	28	36
Cc1cc(OCC(=O)N2CCC(O)CC2)c2c(C)cc(=O)oc2c1	n	n	n	n	n	n	x	x

Compound activity deposited in PubChem BioAssay by several laboratories.
